In the library only some 2.4% were active in any assay of this set; here they are far more common.
Pol iota inh = qHTS for Inhibitors of Polymerase Iota. DNA polymerase iota (Homo sapiens), Q9UNA4. Potency, µM (series often up to 115 µM), for the others: at the highest dose activity, negative = inhibition, hits mostly inhibitors. AID 588590, 2011. 390,000 compounds, 1% hits. Pol iota fluorescent replication assay, 10 min
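Fluorescent replication assay read twice, at 0 min and 10 min after adding 50 nM (final) substrate. Enzyme (10 nM) and compounds were first incubated 15 min at room temperature; enzyme-free buffer wells were negative controls.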
WRN inhibitor = qHTS for Inhibitors of WRN Helicase; 360,000 compounds, 0.46% hits; WRN helicase unwinding, fluorescent forked duplex, kinetic; Potency, µM (series often up to 114 µM), inactives show at the top dose activity change, negative = inhibition, hits mostly inhibitors; further: on the % scale 0 is the no-effect control and ±100 the full control effect; nearly all actives have a fitted effect of over 55% in size
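Kinetic red-fluorescence monitoring (525/598 nm) tracks WRN helicase activity after 100 nM fluorophore-quencher forked duplex and 2 mM ATP are added to 20 nM enzyme pretreated 15 min at room temperature with compound.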
POLK inh = qHTS for Inhibitors of Polymerase Kappa | DNA polymerase kappa (Homo sapiens), Q9UBT6 | purified Pol kappa, fluorescent DNA synthesis assay, 10 min | AID 588579, 2011 | Potency, µM (highest dose often 107 µM), for inactives: at the top dose activity, negative = inhibition, most hits filed as inhibitors | 400,000 compounds, 0.53% hits; further: on the % scale 0 is the no-effect control and ±100 the full control effect
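Inhibition of 10 nM Pol kappa is measured by a fluorescent read-out at 0 and 10 min following addition of 50 nM substrate (final), with a 15-min room-temperature compound preincubation.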
FEN1 inhibitor = qHTS Assay for the Inhibitors of Human Flap endonuclease 1 (FEN1); P39748; Recombinant FEN1 flap cleavage, fluorescence, 15 min; Potency, µM (titrated, usually from 114 µM), for the others: at the highest dose activity change, negative = inhibition, most hits filed as inhibitors; 390,000 compounds, 0.35% hits; AID 588795, 2011; further: on the % scale 0 is the no-effect control and ±100 the full control effect; nearly all actives have a fitted effect of over 65% in size
Target sequence (P39748 whole entry, looked up): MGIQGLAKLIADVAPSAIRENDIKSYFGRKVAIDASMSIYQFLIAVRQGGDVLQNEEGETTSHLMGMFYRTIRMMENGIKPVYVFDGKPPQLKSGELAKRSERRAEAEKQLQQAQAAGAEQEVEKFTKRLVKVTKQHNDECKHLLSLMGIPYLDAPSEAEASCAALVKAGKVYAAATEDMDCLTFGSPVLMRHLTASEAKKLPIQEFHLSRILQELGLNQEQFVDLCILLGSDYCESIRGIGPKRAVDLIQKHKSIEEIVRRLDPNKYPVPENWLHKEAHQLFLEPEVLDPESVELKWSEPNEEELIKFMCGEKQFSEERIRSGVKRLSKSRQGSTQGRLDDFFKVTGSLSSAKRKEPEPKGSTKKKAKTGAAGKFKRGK
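Enzyme 10 nM, 15 min RT preincubation with compound; start with substrate 50 nM final; reads at 0 and 15 min; qHTS titration, four-parameter Hill fit.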
Pol beta inh = qHTS Assay for Inhibitors of DNA Polymerase Beta; P06746; Potency, µM (series often up to 114 µM), for the others: top-dose activity change, negative = inhibition, actives largely listed as inhibitors; Pol beta primer extension/strand displacement, fluorescence kinetic; 340,000 compounds, 1.3% hits; further: on the % scale 0 is the no-effect control and ±100 the full control effect
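Curves were derived by four-parameter Hill fits of normalized qHTS data. The kinetic fluorescent primer-extension read was taken at 0 and 10 min after 50 nM substrate, following a 15 min room-temperature preincubation of 10 nM enzyme with compounds.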
Pol eta inh = qHTS for Inhibitors of Polymerase Eta | DNA polymerase eta (Homo sapiens), Q9Y253 | Potency, µM (highest dose often 114 µM), inactives show at the top dose activity change, negative = inhibition, hits mostly inhibitors | recombinant Pol eta, fluorescent DNA replication assay | AID 588591, 2011 | 390,000 compounds, 1.2% hits; further: on the % scale 0 is the no-effect control and ±100 the full control effect
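Pol eta at 10 nM preincubated with compounds 15 min at room temperature; reaction started with fluorescent substrate (50 nM final) and read kinetically at 0 and 10 min.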
Numbers without * were called inactive; i = inactive; u = inconclusive; x = not tested or not shown; [ ] = another dose, or the depositor's remark. The call rests on the fitted dose curve; in most records, active means well fitted curve in the direction sought with a large enough effect; inconclusive means small, poorly fitted or top-dose-only effect, or another doubt; inactive means no such curve, though single readings can be large; an effect the other way counts as inactive or inconclusive. Potency means the concentration at half of the fitted maximal effect.

SMILES	Pol iota inh	WRN inhibitor	POLK inh	FEN1 inhibitor	Pol beta inh	Pol eta inh
C=CCN1C(=O)/C(=C/c2ccc(O)c(OC)c2)S/C1=N/c1nccs1	-26%	-22%	-17%	u	1%	-18%
O=C(O)CCc1cc(I)c(O)c(I)c1	x	x	8%[19.4 µM]	x	x	x
CCOc1ccc(-c2nnc(SCc3nc4ccccc4[nH]3)n2N)cc1	u	-5%	0%	5%	50µM*	-6%
Nc1cc(C(=O)OCC(=O)c2ccc(CC(=O)N3CCOCC3)s2)ccc1Cl	13µM*	-28%	u	-21%	x	28µM*
C=C(CN(C)C)C(=O)c1cc(C)ccc1C	u	22µM*	-19%	-4%	x	u
CCOC(=O)C(C(C)=O)c1c(Br)c(O)c(O)c2c(C(=O)c3ccc(C)cc3)coc12 (stereo not given)	25µM*	-25%	50µM*	-20%	-6%	-17%
O=C1C(Cl)=C(N2CCCCC2)C(=O)C(Cl)=C1c1cnc(N2CCCCC2)s1	u	u	-36%	-2%	5.6µM*	u
CCc1nnc(SCCSc2nnc(CC)n2N)n1N	8%	-9%	-2%	-4%	-8%	0%
Cc1cc(N/N=C/c2ccccc2O)c2ccccc2n1	-3%	-18%	-1%	u	u	-17%
O=C(Nc1ccc(C(F)(F)F)cc1)C1CCCN(c2cnccn2)C1 (stereo not given)	-27%	x	-6%	-5%	u	u
CCC(=O)NC1=C(NC(C)c2ccccc2)C(=O)c2ccccc2C1=O (stereo not given)	42%	4%	-2%	2%	7%	-1%
COC(C(=O)C(O)C(C)O)C1Cc2cc3cc(OC4CC(OC5CC(O)C(O)C(C)O5)C(O)C(C)O4)c(C)c(O)c3c(O)c2C(=O)C1OC1CC(OC2CC(OC3CC(O)C(OC)C(C)O3)C(O)C(C)O2)C(O)C(C)O1 (stereo not given)	22µM*	u	79µM*	u	x	11µM*
CC1=NN(c2ccc(N)cc2)C(=O)C1	u	45µM*	u	u	-1%	u
COc1cc(OC)c(OC)cc1/C=C/c1cc[n+](C)c2ccccc12	71µM*	x	89µM*	40µM*	x	x
CN1c2ccccc2C(C)(C)C12C=Nc1c(ccc3ccccc13)O2 (stereo not given)	u	u	-3%	-17%	2%	-18%
COc1ccccc1OCC(=O)OCC(=O)Nc1sccc1C(N)=O	u	-16%[57.1 µM]	-32%	-1%	u	25µM*
COc1ccc(C(=O)Nc2ccc(C(=O)OCc3cc(=O)n4nc(C5CC5)sc4n3)cc2)cc1	u	x	-5%[60.1 µM]	2%	u	-3%
Cn1cc(-c2nc3cnc(N4CCOCC4)nc3n(CCC#N)c2=O)c2ccccc21	x	x	-5%[60.1 µM]	x	x	x
O=C(CNC(=O)c1ccc(-c2ccccc2)cc1)OCc1ccc(Br)cc1	110%	-5%[57.1 µM]	-2%	4%	1%	22µM*
COc1cc(O)c2c(=O)c3c(OC)c(O)ccc3oc2c1	8%	-6%	-6%	-15%	-27%	-21%
Cc1cc(C)cc(C(=O)N/N=C/c2ccoc2)c1	u	-5%	-4%	6%	45%	-16%
COC(=O)/C=C/c1ccc2c(c1)OCO2	10%	-4%	-6%	-1%	21%	-12%
O=C(CSc1nc(O)cc(=O)[nH]1)Nc1ccc2c(c1)CCC2	16µM*	u	79µM*	u	u	-17%
Cn1cnc2nc(NCCO)nc(NCc3ccccc3)c21	x	x	3%[19.4 µM]	x	x	x
C=C1C=C(C(F)F)n2ncc(C(=O)N3CCc4ccccc4C3)c2N1	10%	x	2%	-2%	x	x
SMILES	Pol iota inh	WRN inhibitor	POLK inh	FEN1 inhibitor	Pol beta inh	Pol eta inh
CCCCN1CCC[C@H]1CNC(=O)c1cc(C#N)c2ccccc2c1OC	x	x	14%[60.1 µM]	x	x	x
Cc1ccc(C(=O)NCc2ccco2)o1	u	-19%	u	-3%	u	u
CCCN(CCC)C(=O)[C@@H](CCC(=O)O)NC(=O)c1ccccc1	x	x	1%[19.4 µM]	x	x	x
Cc1oc(C)c2c(=O)cc(-c3ccc4c(c3)OCO4)cc(OC(=O)c3ccccc3Cl)c12	79µM*	x	u	u	18µM*	u
COc1ccccc1NC(=O)c1c(NCc2sccc2C)sc2c1CCCCC2	-12%	x	-8%[60.1 µM]	-16%	-15%	-9%
O=C(Nc1ccc(F)cc1F)c1ccc2c(c1)CCN2S(=O)(=O)c1ccc(Cl)cc1	u	x	-9%	-7%	19%	-19%
COc1cc(/C=C(/C#N)C(=O)Nc2ccccc2)ccc1OCc1ccc(C(=O)O)cc1	0%	-14%[11.6 µM]	-4%	u	-4%	79µM*
CCOc1ccccc1NS(=O)(=O)c1c(C)nc2sccn2c1=O	12%	x	1%	5%	16%	-9%
O=c1cc(/C=C/c2ccccc2)oc2c1ccc1ccccc12	u	-4%	0%	-6%	2%	u
COC(=O)c1cc(-c2ccc(C)cc2)c2c(=O)n(C)c(=O)n(C)c2n1	1%	x	-7%	-14%	26%	x
CC(C)N1C(=O)S/C(=C/c2ccccc2OCc2ccc(C(=O)O)cc2)C1=O	u	-13%	u	u	1%	89µM*
S=C(Nc1ccc2nsnc2c1)N1CCCCC1	3.5µM*	-16%	-10%	-11%	2%	-9%
Cc1ccc(C(=O)N/N=C/c2ccoc2)cc1C	3%	1%	3%	9%	25µM*	u
Clc1ccc(CSc2nnc(-c3cccnc3)n2Cc2ccco2)c(Cl)c1	-7%	-9%	-23%	0%	50µM*	u
O=c1ccn(C2OC(COP(=O)(O)OC3C(CO)OC(n4ccc(=O)[nH]c4=O)C3O)C(O)C2O)c(=O)[nH]1 (stereo not given)	x	x	2%[19.4 µM]	x	x	x
Cc1cc(C)c(NC(=O)COC(=O)c2cccc3c2C(=O)c2ccccc2C3=O)c(C)c1	22%	-9%	-5%	2%	13%	-21%
CNS(=O)(=O)c1cccc(C(=O)OCc2cc(=O)oc3c(C)c(O)ccc23)c1	u	-16%	-14%	-21%	10µM*	u
O=C(CCC(=O)Nc1ccccc1)N/N=C/c1ccncc1	9%	8%	9%	0%	20µM*	7%
COc1ccc(-c2nc(SCC(=O)Nc3ccc4c(c3)OCCO4)c(-c3ccc(F)cc3)[nH]2)cc1OC	i	x	45%	5%	3%	-24%

Screens deposited in PubChem by National Center for Advancing Translational Sciences (NCATS).
